Screens from PubChem.
Only some compounds are listed: those with a hit (about 4.3% of all), similar ones and a draw of the others.
FAS TE block: FAS thioesterase domain inhibitors, primary screen, biochemical, fluorescence intensity, uHTS | Fatty acid synthase (Homo sapiens), P49327 | recombinant FAS-TE, OMFH fluorogenic substrate, fluorescence endpoint | inhibition, % at 15 µM | 360,000 compounds, 0.67% hits | AID 602261, 2012;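 active means compounds whose normalised, plate-corrected inhibition of enzyme fluorescence in the single-dose primary screen is 50% or more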;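 further: 0% = DMSO with enzyme and 100% = substrate without enzyme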
NadD block: inhibitors of S. aureus NadD, primary screen, biochemical, colorimetric, uHTS; purified NadD enzyme, colorimetric absorbance read-out; inhibition, % at 20 µM; 360,000 compounds, 0.78% hits; AID 602399, 2012; in the data active means inhibition above about 26%
GRIN3A LBD mod: binders of NR3A ligand-binding domain, primary screen, biophysical, differential scanning fluorimetry, uHTS; Glutamate receptor ionotropic, NMDA 3A (GRIN3A) ligand-binding domain; 340,000 compounds, 2.5% hits; AID 1259313, 2017; Tm shift relative to glycine control, % at 25 µM; NR3A LBD differential scanning fluorimetry, Tm shift; 0% = protein alone, 100% = glycine-bound protein;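 active means melting temperature shift of at least 10% of the positive control shift, at one fixed dose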
rCAG binder: binders of r(CAG) RNA repeats, primary screen, biochemical, fluorescence; r(CAG) RNA repeat, TO-PRO-1 dye displacement fluorescence; inhibition, % at 3 µM; 370,000 compounds, 1.3% hits;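 active means inhibition above the plate cutoff, the mean of all test compounds on that plate plus 3 SD, cut at about 35% in these data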;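 further: 0% = DMSO alone and 100% = 100 µM mitoxantrone as full dye displacement; higher means more dye released from RNA so lower well fluorescence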
FAS-TE inh conf: FAS thioesterase domain inhibitors, confirmation, biochemical, fluorescence intensity, single concentration; shares compounds with FAS TE block; recombinant FAS-TE, OMFH fluorogenic substrate; inhibition, % at 15 µM; 2,300 compounds, 45% hits;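 active means compounds inhibiting the enzyme by at least 50% at 15 µM in any one of the replicates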;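 further: 0% = enzyme with DMSO only and 100% = wells lacking enzyme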
* marks the source's active call; other numbers are inactive results; . = no result shown.

SMILES	FAS TE block	NadD block	GRIN3A LBD mod	rCAG binder	FAS-TE inh conf
O=C(NCc1ccc(Cl)cc1)C1=Cc2cc(Cl)ccc2OC1	63.5*	-0.4	0.8	-0.5	40.4
Cc1cccc(COC[C@H](CC(C)C)N2CCN(C(=O)c3ccc(C(C)(C)C)cc3)CCC2=O)c1	54.3*	4.7	.	2.6	44.7*
COc1ccc(S[C@]2(C(=O)N3CCCC3)CC(=O)N(C(=O)CCc3ccccc3)[C@@H]2c2ccc(OC)cc2)cc1	.	.	.	9.3	.
Cc1ccc2c(c1)[C@H]1[C@H](CO2)[C@H](c2ccccc2)[C@]2(C)C(=O)Nc3cc(Cl)ccc3C(=O)N12	93.0*	18.8	1.0	.	29.9
CCC(C)[C@H](NC(=O)NCCCc1ccccc1)C(=O)OC (stereo partly specified)	-2.8	-0.9	1.4	-7.5	.
Cc1c(NC(=O)C(C)OC(=O)c2cc(-c3cccc4ccccc34)nc3ccccc23)c(=O)n(-c2ccccc2)n1C (stereo unspecified)	72.9*	16.6	-1.0	4.7	15.7
CCCCCOC(=O)C1=C(C)NC(=O)NC1c1ccc([N+](=O)[O-])cc1 (stereo unspecified)	57.9*	-3.7	-1.0	-2.9	57.3*
CC1=C(C(=O)OCC(Br)(Br)Br)C(c2cccc([N+](=O)[O-])c2)NC(=O)N1CCCC(=O)O (stereo unspecified)	56.5*	-1.3	-7.4	20.4	65.0*
C[C@H]1CCCN1c1ccc2c(c1)O[C@H]1CCN(C1)S2(=O)=O	.	.	.	4.6	.
CC(C)(C)c1ccc(-c2nnc3n2N=C(c2ccc4ccccc4c2)CS3)cc1	.	.	.	6.7	.
Cc1nn(CCC(=O)NNC(=O)Nc2ccccc2)c(C)c1[N+](=O)[O-]	.	.	.	1.7	.
COc1ccc(CNC(=O)/C(C#N)=C2\N=C(NC(=O)c3cccs3)c3ccccc32)cc1	51.3*	-4.3	0.4	3.6	33.5
O=C(Nc1ccc(NC(=O)C2CC2)nc1)c1cccs1	-6.6	-7.4	-5.7	-1.9	.
O=C(N/N=C\c1ccc(Cl)s1)C1COc2ccccc2O1 (stereo unspecified)	-6.6	-4.5	1.0	-3.0	.
CC(C)CCN(CCC(C)C)C/C(O)=C(\C#N)c1nc(-c2ccccc2)cs1	13.2	16.1	-3.2	4.6	.
Cn1c(=O)oc2cc(S(=O)(=O)N3CCN(CCO)CC3)ccc21	.	.	.	0.3	.
CC(C)=CCC/C(C)=C/CN1C(=O)N(c2ccc(F)cc2)[C@H]2C[C@@H](c3ccccc3)[C@@H](C)[C@@H](C(=O)N3CCOCC3)C[C@H]21	.	.	.	5.5	.
Nc1ccccc1C(=O)NCc1ccc(F)cc1	-5.8	-3.6	0.2	-1.9	.
Nn1c(SCC(=O)N2CCOCC2)nnc1-c1n[nH]c2c1CCC2	.	.	.	0.6	.
Cc1ccc(NC(=O)c2nc[nH]c2C(=O)NCCN(CCNC(=O)c2[nH]cnc2C(=O)Nc2ccc(C)cc2)CCNC(=O)c2[nH]cnc2C(=O)Nc2ccc(C)cc2)cc1	54.0*	37.9*	15.7*	2.7	18.1
CC(=O)Nc1sc2c(c1C#N)CCCC2	-6.1	0.2	0.3	-1.3	.
Cc1c(C(C)c2ccccc2O)c2ccccc2n1C (stereo unspecified)	.	.	.	6.3	.
CC1CCN(C(=O)COC(=O)c2cc([N+](=O)[O-])ccc2N2CCOCC2)CC1	70.6*	-7.2	-1.0	-4.3	81.8*
CCOC(=O)C1CCN(C(=O)COc2ccc([N+](=O)[O-])cc2)CC1	58.7*	-3.7	1.0	-2.4	67.3*
